Compound activity from PubChem.
ALOX12 inh: inhibitors of human 12S-lipoxygenase ALOX12. P18054. purified 12hLO, xylenol orange hydroperoxide absorbance. Potency, µM (series often up to 108 µM), for the others: at the highest dose activity change, negative = inhibition, most hits filed as inhibitors. hit rate 1.1% among 580,000. AID 1671190; further: on the % scale 0 is the no-effect control and ±100 the full control effect
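Purified human 12hLO (150 nM final) in 25 mM Hepes, 0.01% Triton X-100, pH 7.0 was preincubated 15 min at room temperature with compound. Then 40 uM arachidonic acid was added, 30 min. Hydroperoxide was read by Fe-XO absorbance ratio 573/405 nm.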
Glioma ERSR ind: ER stress response induction in glioma; Potency, µM, for inactives: at the top dose activation, most hits filed as activators; hit rate 0.02% among 420,000; AID 602332; U87-MG GRP78 promoter luciferase reporter, 16 h; further: series mostly up to about 76 µM; % of control where 0% means no effect; nearly all actives have a fitted effect of over 35% in size
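Stably transfected U87-MG human glioma cells carrying a GRP78-based luminescent sensor were seeded at 1000 cells/well, pin-dosed with compounds and incubated 16 h. Luciferase reagent was then added, and end-point luminescence was read after 10 min at room temperature.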
Sfp PPTase inh: blocks B. subtilis Sfp PPTase activity; Q9F4F7; Biochemical Sfp PPTase activity, qHTS; Potency, µM, without a hit: largest response in the series, negative = inhibition, usual class: inhibitors; hit rate 3.5% among 310,000; AID 1490;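 further: the enzyme is Sfp with the accession as filed and its product quenches rhodamine fluorescence; 0% = enzyme reaction without inhibitor and -100% = no enzyme wells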
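Fluorescence-quenching assay: 15 nM Sfp-PPTase preincubated 15 min at room temperature with compound, then 5 uM rhodamine-CoA and 12.5 uM BHQ-2-labelled YbbR peptide added. Fluorescence (ex 525/em 598 nm) read at start and after 30 min; difference gives rate.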
G9a block: blocks human histone lysine methyltransferase G9a | Potency, µM (series often up to 102 µM), without a hit: at the top dose activity, negative = inhibition, usual class: inhibitors | AID 504332 | G9a H3K9 monomethylation, AlphaScreen, 2 h | Q96KQ7 | hit rate 8.8% among 350,000; further: on the % scale 0 is the no-effect control and ±100 the full control effect; nearly all actives have a fitted effect of over 75% in size
Target sequence (Q96KQ7 913-1193 limits assumed): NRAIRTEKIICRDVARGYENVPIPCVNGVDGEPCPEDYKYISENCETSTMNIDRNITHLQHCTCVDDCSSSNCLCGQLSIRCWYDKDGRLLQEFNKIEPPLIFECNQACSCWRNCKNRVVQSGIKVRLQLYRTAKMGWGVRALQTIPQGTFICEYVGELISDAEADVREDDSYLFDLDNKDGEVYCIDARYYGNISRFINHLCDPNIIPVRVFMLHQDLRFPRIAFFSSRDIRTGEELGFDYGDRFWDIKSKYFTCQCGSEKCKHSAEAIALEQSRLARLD
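Step 1: enzyme (final 20 nM) with compound, 15 min RT. Step 2: substrate peptide 500 nM and SAM 20 uM, 2 h RT. Step 3: anti-H3K9me1 antibody and AlphaScreen beads, 10 min, then plate read.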
VDR inh: blocks the human vitamin D receptor; Potency, µM, for the others: max response, negative = inhibition, hits mostly inhibitors; VDR-SRC2-3 peptide fluorescence polarization, 2 h; hit rate 0.93% among 400,000; further: on the % scale 0 is the no-effect control and ±100 the full control effect
Target sequence (P11473 whole entry, looked up): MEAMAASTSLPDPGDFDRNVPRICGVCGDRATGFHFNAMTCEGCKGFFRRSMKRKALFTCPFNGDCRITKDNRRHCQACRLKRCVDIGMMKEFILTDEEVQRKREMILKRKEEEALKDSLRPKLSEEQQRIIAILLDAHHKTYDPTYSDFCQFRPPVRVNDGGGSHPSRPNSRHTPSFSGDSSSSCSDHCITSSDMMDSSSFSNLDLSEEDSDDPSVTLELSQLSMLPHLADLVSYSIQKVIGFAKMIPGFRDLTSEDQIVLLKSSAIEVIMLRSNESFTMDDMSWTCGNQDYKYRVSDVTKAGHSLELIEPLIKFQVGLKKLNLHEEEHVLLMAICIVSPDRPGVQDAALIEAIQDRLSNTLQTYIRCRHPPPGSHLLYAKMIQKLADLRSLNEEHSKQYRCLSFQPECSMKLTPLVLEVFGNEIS
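After 23 nl compound addition and a short centrifugation, plates sat for 2 hours at ambient temperature; polarization of fluorescence then indicated loss of VDR binding to peptide SRC2-3.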
Starred values were filed as active, the others as inactive; i = inactive; ? = inconclusive; / = not tested or not shown; ! = not confirmed by another sample; [ ] = remark or other dose. Only a selection was taken, and hits are over-represented in it overall. The call rests on the fitted dose curve; in most records, active means well fitted curve in the direction sought with a large enough effect; inconclusive means small, poorly fitted or top-dose-only effect, or another doubt; inactive means no such curve, though single readings can be large; an effect the other way counts as inactive or inconclusive. Potency means the concentration at half of the fitted maximal effect.

SMILES	ALOX12 inh	Glioma ERSR ind	Sfp PPTase inh	G9a block	VDR inh
CON(C)S(=O)(=O)c1ccc2c(c1)N(Cc1ccc(C)cc1)C(=O)C1CCCN21 (configuration not stated)	-16%	-3%	9%	25µM*	19%
COc1ccc(C(=O)NNc2ccccc2)cc1	-12%	0%	-19%	8.9µM*	2%
COc1cccc(NC(=O)CN(C)C(=O)c2ccc(Cl)c(S(=O)(=O)N3CCCCCC3)c2)c1	-17%	-2%	/	71µM*	-11%
Cc1oc(-c2ccc(Cl)cc2)cc1-c1nn2c(-c3ccco3)nnc2s1	/	/	-24%	?	/
O=C(CCCc1nc(-c2ccccc2)no1)NCC1CCCO1 (configuration not stated)	19%	/	/	/	/
CC(CCC(=O)O)C1CCC2C3CC[C@H]4CC(O)CC[C@@]4(C)C3C=C[C@]12C (some centres not stated)	/	1%	-19%	-23%[2.33 µM]	28µM*
Clc1ccccc1OCCCCN1CCCC1	?	4%	-8%	?	14%
CN(C)Cc1ccccc1Sc1cccc2ccccc12	-16%	-4%	-71%	?	10%
Cn1c(=O)c2c(ncn2CC(O)c2cccc(F)c2)n(C)c1=O (configuration not stated)	-5%	/	/	/	/
COc1ccc(Cc2nnc(/C=C/c3ccccc3OC)o2)cc1	2%	/	/	/	/
O=C(O)c1ccc(/C=N/NC(=O)C(O)(c2ccccc2)c2ccccc2)cc1	14%	-2%	5%	?	10%
O=C(O)c1ccccc1-c1ccc(/C=C/c2cc(C(F)(F)F)[nH]c(=O)n2)o1	?	-4%	-29%	40µM*	-13%
O=C(c1cccc(Cl)c1)N1CCN(C2CCCCCC2)CC1	?	-5%	-9%	20µM*	-3%
O=C(CSc1ncn[nH]1)N1N=C2/C(=C/c3ccccc3)CCCC2C1c1ccccc1 (configuration not stated)	-21%	-3%	2%	11µM*	12%
C=CCSC(=S)NC1CCS(=O)(=O)C1 (configuration not stated)	-3%	-3%	-21%	50µM*	-17%
Cc1cccn2c(Nc3ccc4c(c3)OCCO4)c(-c3ccc(Br)o3)nc12	?	-1%	/	11µM*	?
CCN(CCNC(=O)c1cccc(N2CCCC2=O)c1)c1ccccc1	-14%	1%	21%	50µM*	-1%
O=C(O)c1ccc(Nc2ncnc3c2cnn3Cc2ccccc2)cc1	-11%	4%	?	32µM*	?
O=C(CSc1nnc(Nc2ccccc2F)s1)Nc1cccc(S(=O)(=O)N2CCCCC2)c1	2%	2%	9%	3.2µM*	-1%
N#C/C(=C\c1cccc(Cl)c1)C(=O)c1ccccc1	?	-4%	?	40µM*	?
COc1ccc(-c2cc(C3CCN(Cc4ccc([N+](=O)[O-])cc4)CC3)[nH]n2)cc1	?	-2%	-10%	45µM*	20%
COn1c(SC2CCCCC2)nc2ccccc2c1=O	?	1%	-19%	22µM*	-4%
Cc1nnc(C)c2c(C)n(-c3cccc4cccnc34)c(C)c12	/	/	4%	71µM*	/
Cc1ccc(S(=O)(=O)CCC(=O)Nc2ccccc2Cl)cc1	-2%	-4%	10%	-24%	-15%
O=C(Cc1ccccc1)Nc1ccc(N2CCCCC2)cc1	-13%	5%	7%	28µM*	1%
SMILES	ALOX12 inh	Glioma ERSR ind	Sfp PPTase inh	G9a block	VDR inh
O=[N+]([O-])c1cc(Cl)cc(C2=NCCN2)c1	0%	-1%	3%	35µM*	-6%
CCOC(=O)c1c(C)c(-c2ccccc2)n(CC(=O)N2CCN(C)CC2)c1C	11%	-5%	-3%	71µM*	0%
S=C(NCCC(c1ccccc1)c1ccccc1)Nc1ccccc1	35µM*	/	/	/	/
C=CCSc1nc2sc(C)c(C)c2c(=O)n1CC=C	-26%	-5%	50µM*	5.6µM*	1%
COc1cc(C(=O)NC2CCN(c3cc(-c4ccccc4)[nH]n3)C2)cc(OC)c1OC (configuration not stated)	-25%	/	/	/	/
Clc1ccc(SCCn2ccnc2)cc1	?	-2%	-18%	32µM*	18%
COC(=O)c1ccccc1NC(=O)CCS(=O)(=O)c1ccc(Br)cc1	-3%	-1%	1%	2.2µM*	?
C(=C\c1ccccc1)/CN1CCN(Cc2nc(COc3ccccc3)no2)CC1	43%	/	/	/	/
CCOc1cc(N2CCOCC2)c(OCC)cc1NC(=O)c1cc(-c2ccco2)nc2ccccc12	?	-3%	28µM*	8.9µM*	6%
COc1ccc(-n2nnnc2C(C2CC2)N2CCN(C/C=C/c3ccccc3)CC2)cc1 (configuration not stated)	40µM*	-3%	/	/	/
Cc1csc(N/N=C\c2cccnc2)n1	-22%	1%	56µM*	45µM*	26%
COCCCC/C(=N\OCCN)c1ccc(C(F)(F)F)cc1	0%	-3%	56µM*!	66%[59 µM]	13%
CCOc1ccc(NC(=O)C(=O)c2cc(C)n(-c3cc(C)cc(C)c3)c2C)cc1	?	-2%	/	-30%[59 µM]	19%
CC(C)NS(=O)(=O)c1cccc(C(=O)OCc2nc3ccccc3o2)c1	-8%	/	/	/	/
Cc1ccc(OCCCCN(C)Cc2ccccc2)c(Br)c1	?	4%	-2%	11µM*	-13%
CCN1C(=NCCCCO)N[C@@H](c2cccc(F)c2)C(C(=O)OC)=C1C	-27%	-4%	5%	10%[12.7 µM]	-18%
FC(F)(F)c1cccc(CSc2nnc(SCc3ccc(Cl)cc3)s2)c1	-25%	/	/	/	/
CCOc1ccc(-c2nc(COc3cccc4c3CCCC4O)cs2)cc1 (configuration not stated)	-41%	/	/	/	/
CC(C(=O)N(C)C1CCS(=O)(=O)C1)N1C(=O)/C(=C/c2ccco2)SC1=S (configuration not stated)	?	-9%	-26%	45µM*	-20%
COc1ccc(N2C(=O)c3ccccc3NC23CCCC3)cc1	-1%	-6%	11%	?	-6%
COCC(=O)N1CCC2(CCCN(c3cccc(-c4ccccc4)c3)C2)CC1	?	-4%	-22%	-3%[12.7 µM]	50µM*
CCOC(=O)N1CCN(C(=O)Nc2sc3nc4n(c(=O)c3c2C)CCC(C)CC4)CC1 (configuration not stated)	-28%	-1%	-10%	32µM*	-11%
CC1(CNc2ccccc2)COc2ccc(C(=O)NCc3ccc(F)cc3)cc2N1 (configuration not stated)	56%[176 µM]	/	/	/	/
COc1ccc(S(=O)(=O)Oc2ccc3c(c2)O/C(=C\c2cccnc2)C3=O)cc1	-6%	-4%	-5%	40µM*	?
FC(F)(F)c1ccc(N2CCOCC2)c(NC2=NCCCCC2)c1	?	-3%	-3%	50µM*	14%
CN1C[C@@H](NC(=O)Nc2ccc(C(F)(F)F)cc2)C[C@H]1c1nc(-c2ccc(Cl)cc2)no1	-2%	/	/	/	/
CC(C)n1ncc2cc(C(=O)Nc3ccc(OCC(F)(F)F)cc3)cnc21	6%	/	/	/	/
